# From PubChem BioAssay AID376 (PDSP, 2006)
# Hit rate of the full screen: of about 2,000 compounds, about 250 (12%) were called active. The list comes from a sample in which actives are over-represented; it also holds similar structures and randomly drawn compounds. Unmarked numbers belong to inactive results. Cut-off read from the data, not from the text of the source: active = hERG blockade below about -20% or above about 20%; inactive = in between.
# Molecular target: Voltage-gated inwardly rectifying potassium channel KCNH2 (Homo sapiens) (UniProt Q12809)
# Sequence (Q12809 whole entry, looked up): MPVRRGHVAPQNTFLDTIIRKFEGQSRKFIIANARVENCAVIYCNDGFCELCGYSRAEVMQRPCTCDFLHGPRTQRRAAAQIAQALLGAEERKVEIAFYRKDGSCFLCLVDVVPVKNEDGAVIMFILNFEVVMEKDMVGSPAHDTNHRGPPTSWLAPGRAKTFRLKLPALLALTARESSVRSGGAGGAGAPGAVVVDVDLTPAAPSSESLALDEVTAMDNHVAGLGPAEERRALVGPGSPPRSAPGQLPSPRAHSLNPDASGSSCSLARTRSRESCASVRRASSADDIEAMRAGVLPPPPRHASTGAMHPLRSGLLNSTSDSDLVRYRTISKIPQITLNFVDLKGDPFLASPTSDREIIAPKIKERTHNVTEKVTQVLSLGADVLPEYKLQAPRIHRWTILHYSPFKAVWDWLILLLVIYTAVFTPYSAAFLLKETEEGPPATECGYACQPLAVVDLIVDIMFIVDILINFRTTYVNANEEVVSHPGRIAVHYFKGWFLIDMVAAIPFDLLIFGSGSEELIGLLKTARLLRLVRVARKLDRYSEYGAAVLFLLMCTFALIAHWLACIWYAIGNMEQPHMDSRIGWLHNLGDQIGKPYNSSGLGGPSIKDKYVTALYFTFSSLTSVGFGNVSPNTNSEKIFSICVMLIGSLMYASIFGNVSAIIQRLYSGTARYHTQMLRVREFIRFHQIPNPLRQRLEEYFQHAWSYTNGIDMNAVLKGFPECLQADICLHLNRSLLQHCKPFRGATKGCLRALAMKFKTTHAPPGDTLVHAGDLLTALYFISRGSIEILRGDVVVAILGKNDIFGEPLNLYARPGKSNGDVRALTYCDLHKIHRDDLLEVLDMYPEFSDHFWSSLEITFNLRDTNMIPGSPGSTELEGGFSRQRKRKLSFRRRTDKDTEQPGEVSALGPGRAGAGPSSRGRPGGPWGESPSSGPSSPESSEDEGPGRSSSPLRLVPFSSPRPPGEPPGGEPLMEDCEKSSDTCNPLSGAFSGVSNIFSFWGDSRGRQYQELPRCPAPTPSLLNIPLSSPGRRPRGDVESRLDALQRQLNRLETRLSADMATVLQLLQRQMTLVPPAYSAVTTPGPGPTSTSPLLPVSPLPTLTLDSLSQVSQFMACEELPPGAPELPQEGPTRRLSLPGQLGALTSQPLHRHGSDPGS
# Test: modulators of KCNH2 ion channel function, cellular (AID 376);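 note: 0% = buffer alone and 100% = reference blocker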
# Settings: hERG-expressing cells, channel activity single-concentration screen; concentration not given here
row,Structure (SMILES),hERG blockade
1,COc1ccc2c(c1)N(CCC1CCCCN1C)c1ccccc1S2 (centres undefined),59.1% (active)
2,O=C(O)CC(Cc1ccc2c(c1)OCO2)C(=O)O (centres undefined),6.12%
3,CC(=O)CC(=O)Nc1ccc2ccccc2c1,2.34%
4,CC1=NCC[N+]1(CCc1ccccc1)Cc1ccccc1 (centres undefined),13.6%
5,N=C(N)c1ccc(C=Cc2ccc(C(=N)N)cc2)cc1,30.2% (active)
6,O=S(=O)(O)CCCc1cccc2ccccc12,-12.8%
7,CCOC(=O)C1=C(C)NC(=O)NC1c1coc2cc(C)cc(C)c2c1=O (centres undefined),-8.18%
8,O=C(O)CSc1ncccc1[N+](=O)[O-],-20.2% (active)
9,c1cc(-c2sc(-c3ccncc3)c(-c3ccncc3)c2-c2ccncc2)ccn1,22.4% (active)
10,NC(CSCc1ccccc1)C(=O)O (centres undefined),-2.53%
11,NC(Cc1cccnn1)C(=O)O (centres undefined),5.87%
12,Cc1ccc(S(=O)(=O)NC(C(=O)O)C(C)C)cc1 (centres undefined),0.497%
13,Clc1ccc(-c2nnc(-c3cccc4ccccc34)o2)cc1Cl,-2.83%
14,Cc1cc2cc3c(=O)[nH]c(=O)[nH]c3nc2cc1C,-26% (active)
15,O=C1CSC2(CCN(CCCN3c4ccccc4Sc4ccc(Cl)cc43)CC2)N1,10.1%
16,O=C=Nc1ccc(Cc2ccc(N=C=O)cc2)cc1 (tested in a mixture with another compound),20% (active)
17,CCC(Nc1ncnc2nc[nH]c12)C(=O)O (centres undefined),-0.207%
18,NCCSS(=O)(=O)CCN,3.89%
19,O=C(O)CCC(=O)Nc1ccc2ccccc2c1,10%
20,O=C(O)c1nnsc1COCc1ccccc1,7.88%
21,O=C(O)C1CCCCC1C(=O)Nc1nc2ccccc2[nH]1 (centres undefined),28.5% (active)
22,OCCn1cnc2c(SCc3ccccc3)ncnc21,-7.5%

row,Structure (SMILES),hERG blockade
1,C[N+]1(CCN=C=NC2CCCCC2)CCOCC1,4.24%
2,CC1=C(CCC(C)CO)OC2CC3C4CCC5CC(O)CCC5(C)C4CC(=O)C3(C)C12 (centres undefined),-6.35%
3,c1ccc2c[n+](CCCC[n+]3ccc4ccccc4c3)ccc2c1,22% (active)
4,O=C(O)c1[nH]c(=O)[nH]c(=O)c1CN1CCCCC1,-7.69%
5,CC(N)C(N)=NO (centres undefined),-3.44%
6,O=C(NN=Cc1ccc2c(c1)CCC2)c1ccccc1O,7.38%
7,CC1CCC(O)(C(C)(C(=O)O)c2ccccc2)CC1 (centres undefined),5.36%
8,O=C(Nc1ccc(-c2cn3ccccc3n2)cc1)c1cc(Br)ccc1O,6.36%
9,Cc1ccc(C(O)c2cnc(C)n2Cc2ccccc2)cc1 (centres undefined),0.183%
10,Oc1cc(CN2COc3ccccc32)c(O)cc1CNC1CCCCC1,6.98%
11,O=C(O)c1ccc(C(=O)c2ccccc2)c(C(=O)O)c1,1.04%
12,CC(C)(CC1(C)NC(=O)NC1=O)OCc1ccccc1 (centres undefined),-10.8%
13,O=C(NC1(C(=O)O)CC1c1ccccc1)c1ccccc1 (centres undefined),6.62%
14,O=C(O)CSCCc1ccccc1,5.62%
15,CN(CC(=O)O)Cc1c[nH]c2ccccc12,-21% (active)
16,O=C1c2ccccc2-c2ccc(N(Cc3ccc(Br)cc3)Cc3ccc(Br)cc3)cc21,15.9%
17,CC(NC(=O)C1(N)CCCC1)C(=O)O (centres undefined),-5.06%
18,NC(=O)C1CCCNC1 (centres undefined),-2.06%
19,NNC(=O)CCSc1ccccc1,3.37%
20,Nc1nc(N)c(CCCCc2ccccc2)c(N)n1,26.6% (active)
21,COc1nc(N)nc2c1ncn2C1CC(O)C(CO)O1 (centres undefined),12%
22,Cc1ccc(CCCC(=O)O)cc1C,6.44%

row,Structure (SMILES),hERG blockade
1,CC(C)=NNc1ncnc2nc[nH]c12,-8.04%
2,CC1(CO)C(O)CCC2(C)C1CCC1CC3CC12CCC3(O)COC(=O)CN (centres undefined),14.2%
3,N=C(N)SC(c1ccccc1)c1ccccc1,22.5% (active)
4,COc1ccc(CC2C(=O)NC(C)C(=O)N(C)C3Cc4ccc(cc4)Oc4cc(ccc4O)CC(C(=O)NC(C)C(=O)NC(C)C(=O)N2C)N(C)C3=O)cc1 (centres undefined),4.92%
5,Nc1cccc2nsnc12,-4.23%
6,C[N+](C)(C)CC(=O)NN=Cc1c(O)ccc2ccccc12,-4.06%
7,CC1=CC(C2C(=NO)C=C(C)CC2(C)C)C(O)C(C)(C)C1 (centres undefined),2.54%
8,O=C1c2ccccc2-c2ccc(NC(=O)C3CCCCC3C(=O)O)cc21 (centres undefined),1.13%
9,CN(C)CCC(C(=O)C(C)(C)C)c1ccccn1 (centres undefined),-9.42%
10,O=C(O)CSc1nnc2c3ccccc3c3ccccc3c2n1,-2.16%
11,COc1cc(NCCC2CCCCN2)c2ncccc2c1 (centres undefined),7.01%
12,Cc1ccc(S(=O)(=O)NC(CO)C(=O)O)cc1 (centres undefined),23.3% (active)
13,O=C(O)c1ccc(SSc2ccc(C(=O)O)cn2)nc1,-6.71%
14,CC(=O)C(C)CCOC1(C)OCCC1C (centres undefined),-22.8% (active)
15,CCCCCC(O)C1C(=O)OC(C)C(O)C=CC=CC=CC=CC=C(C)C(O)CC(O)CC(O)CC(O)CC(O)CC(O)CC1O (centres undefined),-9.84%
16,CS(=O)(=O)c1ccc(C=NNC(N)=S)cc1,-0.277%
17,CCC12CCCN3CCc4c(n(c5ccccc45)C(=O)C1)C32 (centres undefined),37.7% (active)
18,CN1CCN(CCCBr)CC1,25.3% (active)
19,CC(=O)OC1CCC2(C)C(=CCC3C2CCC2(C)C3CC3OC4(CCC(C)CN4)C(C)C32)C1 (centres undefined),-9.31%
20,O=CNC(Cc1cnc[nH]1)C(=O)O (centres undefined),-6.41%
